PLK1 PBD block: qHTS for Inhibitors of PLK1-PDB (polo-like kinase 1 - polo-box domain): Primary Screen. Plk1 PBD binding of FITC phosphopeptide, fluorescence polarization. Potency, µM, usual class: inhibitors. actives 2.8% (n = 360,000); also: series mostly up to about 57 µM; nearly all actives have a fitted effect of over 65% in size
USP1 inh: Inhibitors of USP1/UAF1: Primary Screen; Ubiquitin carboxyl-terminal hydrolase 1 (Homo sapiens), O94782; recombinant USP1/UAF1, Ub-Rhodamine cleavage fluorescence; Potency, µM (titrated, usually from 57.1 µM), actives largely listed as inhibitors; actives 0.23% (n = 390,000); AID 743255, 2014; also: nearly all actives have a fitted effect of over 60% in size
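High-throughput fluorogenic screen: 1nM USP1/UAF1 complex, Ub-Rho substrate 150nM final, 50mM HEPES pH 7.8 with 0.5mM EDTA, 0.1 mg/ml BSA, 1mM TCEP and 0.01% Tween-20.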
USP2a inh: qHTS Assay for Inhibitors of Ubiquitin-specific Protease USP2a Using CHOP2 as the Reporter. Ubiquitin carboxyl-terminal hydrolase 2 (Homo sapiens), O75604. USP2 core, Ub-CHOP2 coupled fluorogenic reporter, 485/531. Potency, µM (top dose mostly 38.3 µM), hits mostly inhibitors. actives 0.01% (n = 330,000). AID 463254, 2010
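Deubiquitinase activity read as fluorescence (485/531 nm) after Ub-CHOP2 cleavage activates the enterokinase reporter on its substrate; USP2 core 10nM, Ub-CHOP2 and substrate 25nM each, 30min compound preincubation then 60min RT; data normalized to NEM, curves fitted.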
WRN helicase inh: qHTS for Inhibitors of WRN Helicase; Bifunctional 3'-5' exonuclease/ATP-dependent helicase WRN (Homo sapiens), Q14191; WRN helicase unwinding, fluorescent forked duplex, kinetic; Potency, µM (top dose mostly 114 µM), hits mostly inhibitors; actives 0.46% (n = 360,000); also: nearly all actives have a fitted effect of over 55% in size
Target sequence (Q14191 whole entry, looked up): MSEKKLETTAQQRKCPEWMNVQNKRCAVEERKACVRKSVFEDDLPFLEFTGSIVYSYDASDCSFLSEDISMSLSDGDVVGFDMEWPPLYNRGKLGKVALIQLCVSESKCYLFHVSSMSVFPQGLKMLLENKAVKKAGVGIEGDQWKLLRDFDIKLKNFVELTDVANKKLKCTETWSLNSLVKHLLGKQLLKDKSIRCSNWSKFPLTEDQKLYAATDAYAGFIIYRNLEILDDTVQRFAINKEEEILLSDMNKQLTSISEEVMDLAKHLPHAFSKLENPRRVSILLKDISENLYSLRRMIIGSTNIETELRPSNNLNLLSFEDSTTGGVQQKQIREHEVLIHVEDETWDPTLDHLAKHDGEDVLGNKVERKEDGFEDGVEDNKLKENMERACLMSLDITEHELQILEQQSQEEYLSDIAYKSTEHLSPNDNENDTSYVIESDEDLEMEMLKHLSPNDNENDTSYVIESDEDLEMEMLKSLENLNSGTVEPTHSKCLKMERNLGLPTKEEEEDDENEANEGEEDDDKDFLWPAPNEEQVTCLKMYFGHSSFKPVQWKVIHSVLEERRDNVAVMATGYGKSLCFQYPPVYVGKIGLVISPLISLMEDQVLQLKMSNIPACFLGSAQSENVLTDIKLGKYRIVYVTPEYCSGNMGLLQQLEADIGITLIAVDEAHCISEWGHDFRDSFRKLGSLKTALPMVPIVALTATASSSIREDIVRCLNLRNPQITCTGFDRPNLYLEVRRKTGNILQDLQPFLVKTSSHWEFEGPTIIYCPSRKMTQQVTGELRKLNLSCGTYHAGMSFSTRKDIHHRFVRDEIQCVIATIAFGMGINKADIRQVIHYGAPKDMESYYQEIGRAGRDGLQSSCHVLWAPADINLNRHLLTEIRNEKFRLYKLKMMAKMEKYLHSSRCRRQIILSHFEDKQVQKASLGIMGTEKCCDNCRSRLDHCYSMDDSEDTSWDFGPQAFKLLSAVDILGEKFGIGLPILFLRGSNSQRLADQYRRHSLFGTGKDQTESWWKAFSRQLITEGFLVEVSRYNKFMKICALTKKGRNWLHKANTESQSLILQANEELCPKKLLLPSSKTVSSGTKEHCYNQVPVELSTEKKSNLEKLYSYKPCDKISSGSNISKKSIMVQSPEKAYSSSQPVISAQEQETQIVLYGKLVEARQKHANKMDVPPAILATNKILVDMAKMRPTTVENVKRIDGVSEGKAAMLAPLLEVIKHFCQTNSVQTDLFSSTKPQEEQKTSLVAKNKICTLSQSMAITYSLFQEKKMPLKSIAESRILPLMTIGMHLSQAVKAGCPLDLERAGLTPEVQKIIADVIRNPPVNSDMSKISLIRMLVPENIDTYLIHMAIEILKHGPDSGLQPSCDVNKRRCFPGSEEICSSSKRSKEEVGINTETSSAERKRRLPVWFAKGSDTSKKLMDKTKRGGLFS
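Kinetic red-fluorescence monitoring (525/598 nm) tracks WRN helicase activity after 100 nM fluorophore-quencher forked duplex and 2 mM ATP are added to 20 nM enzyme pretreated 15 min at room temperature with compound.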
PI5P4Ka inh: qHTS for Inhibitors of phosphatidylinositol 5-phosphate 4-kinase (PI5P4K) | PI5P4Kalpha enzyme, ADP-Glo luminescence, 60 min; stronger effect = lower value | max response, % | actives 1.2% (n = 330,000) | AID 652105, 2013; active = max response of -50% or lower; inconclusive = between -30% and -50%; inactive = -30% or higher; also: value at the top dose of about 77 µM
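Compounds were pin-transferred onto PI5P4Kalpha and substrate in HEPES pH 7.4 buffer with EGTA, CHAPS and 5% DMSO. ATP (5 microM final) started the reaction, which ran 60 minutes at room temperature before ADP-Glo detection.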
A number is an active result; . = inactive; ? = inconclusive; / = not tested or not shown; [ ] = remark or other dose. This is a sample that favours compounds with a hit; in the whole collection about 3.3% have one here. Unless noted, calls follow the shape of the dose curve; as a rule, active = well fitted curve in the direction sought with a large enough effect; inconclusive = small, poorly fitted or top-dose-only effect, or another doubt; inactive = no such curve, though single readings can be large; an effect the other way counts as inactive or inconclusive.

SMILES | PLK1 PBD block | USP1 inh | USP2a inh | WRN helicase inh | PI5P4Ka inh
O=C(O)c1ccc(COc2ccccc2/C=C2\NC(=O)N(Cc3ccc(F)cc3)C2=O)cc1 | 67µM | . | . | . | .
O=C(CSc1ncn[nH]1)c1cccc([N+](=O)[O-])c1 | ? | . | . | . | .
COCCSc1nc2c([nH]c3ccccc32)c(=O)n1-c1ccc(OC)c(OC)c1 | / | . | / | / | /
COC(=O)c1sc(-c2ccc(C(C)(C)C)cc2)cc1NC(=O)c1ccccc1C(=O)O | 21.2µM | 28.2µM | . | .[11.6 µM] | ?
CCn1nc(C)c2c(-c3ccccc3)cc(=O)n(C(C)C(=O)NCc3ccccc3OC)c21 (centres undefined) | / | . | / | / | /
CC(C)C(=O)NC(c1cccs1)c1cc([N+](=O)[O-])c2cccnc2c1O (centres undefined) | . | . | . | . | -84
COc1ccccc1/C=C1\SC(=S)N(C(C(=O)O)c2ccccc2)C1=O (centres undefined) | 23.8µM | . | . | . | .
Cc1ccc(C)n1-c1ccc(C(=O)NCc2ccncc2)cc1 | . | . | . | . | .
Cc1cccc(CS(=O)(=O)c2nnc([C@H](Cc3ccccc3)NC(=O)OC(C)(C)C)o2)c1 | 2.7µM | . | . | . | /
CCOC(=O)c1cccc(NS(=O)(=O)c2ccc3[nH]c4c(c3c2)CCCC4)c1 | / | . | / | / | /
Nc1cc(OCC(F)(F)F)cc([N+](=O)[O-])c1 | . | . | . | . | .
COC(=O)NCC(C)OC(=O)Nc1cccc(Cl)c1 (centres undefined) | 18.9µM | . | . | . | .
ClN=C1C=CC=CC1=NCl | 11µM | / | / | ? | -77
CCO/C(C)=C1/SC(=S)NC1=O | . | . | . | ? | -63
COc1ccc(NS(=O)(=O)c2ccc(C)cc2)c([N+](=O)[O-])c1 | 27µM | . | . | . | .
CCN(CC)c1nc(-c2cccc(OC)c2O)nc2ccccc12 | 9.47µM | ? | . | . | .
Cc1ccccc1CNS(=O)(=O)c1c(C)[nH]c(C)c1C(=O)N1CCCCC1 | 27µM | . | . | . | .
COc1ccc(NC(=O)c2cc(S(=O)(=O)N3CCCCC3)ccc2OC)cc1 | . | . | . | . | .
O=C(Cn1cc(SCc2ccc(F)cc2)c2ccccc21)N1CCCCC1 | / | . | / | / | /
COc1ccc(-c2noc(CSc3nnc(-c4ccncc4)n3-c3ccc(C)cc3)n2)cc1OC | / | . | / | / | /
Cc1cccc(NC(=O)/C(C#N)=C/c2ccc(Cl)cc2)n1 | . | . | . | . | .
CC(C)(C)c1[nH]nc2c1C(c1ccncc1)C(C#N)=C(N)O2 (centres undefined) | . | . | . | . | -51
COC(=O)c1ccc(N)cc1O | . | . | . | . | .
COC(CNC(=O)CCc1c(C)nc2c(-c3ccc(F)cc3)c(C)nn2c1C)OC | 30µM | . | . | . | .
COc1cc(/C=C/C(=O)O)cc(S(=O)(=O)Nc2ccc3c(c2)OCO3)c1OC | . | . | . | . | -53
SMILES | PLK1 PBD block | USP1 inh | USP2a inh | WRN helicase inh | PI5P4Ka inh
CC(C)NC(=O)c1sc(=S)n2c1[nH]c(=O)c1ccc(C(=O)NCCc3ccc(Cl)cc3)cc12 | 26.7µM | . | . | . | .
COc1ccc(Cl)cc1NC(=O)CN1C(=O)COc2ccc(S(=O)(=O)NC3CCCC3)cc21 | / | . | / | / | /
CC1(C)CC(=O)C=C(c2cccc(Br)c2)C1 | 27µM | . | . | . | .
O=C(c1c[nH]c(C(=O)C(Cl)(Cl)Cl)c1)c1c(F)cccc1F | 5.32µM | . | . | ? | ?
COc1cccc(-c2nnc(Nc3nc4c(F)cccc4s3)o2)c1 | 21µM | ? | . | ? | /
COc1ccc(C)cc1S(=O)(=O)NCC(c1cccs1)S(=O)(=O)c1ccc(C)cc1 (centres undefined) | / | . | / | / | /
Cc1c(Nc2cc(Cl)c3nonc3c2[N+](=O)[O-])c(=O)n(-c2ccccc2)n1C | 1.19µM | . | . | . | .
COc1ccc2c(CC(=O)N3CCc4ccccc43)coc2c1 | . | . | . | . | .
CCc1cccc(NC(=O)CCS(=O)(=O)c2ccc(Br)cc2)c1 | 13µM | . | . | ? | .
COc1cccc(N2CCN(C(=O)c3cccc(N4C(=O)NC5CC4(C)Oc4c(OC)cccc45)c3)CC2)c1 (centres undefined) | . | . | . | . | .
Cc1ccc(CNC(=O)CCc2ccc(S(=O)(=O)NC3CCCCC3)cc2)cc1 | 30µM | . | . | . | .
C=CCN1C(=O)/C(=C\C=C2\N(C)c3ccccc3C2(C)C)SC1=S | ? | ? | . | ? | .
O=C(O)CNC(=O)CCCn1nnc2ccccc2c1=O | . | . | . | . | .
CC(=O)Nc1ccc(Cl)c(C(N)=O)c1 | . | . | . | . | /
COc1ccc(CNCc2ccc3c(c2)n(C)c(=O)n3C)cc1 | / | . | / | / | /
O=C(CCc1nnc(CCc2c[nH]c3ccccc23)o1)NC1CCC1 | 23.8µM | . | . | . | .
CC1SC(c2cccc(Cl)c2)NC1=O (centres undefined) | 24µM | . | . | . | .
COc1cc2c(cc1OC)CN(C(=O)c1cccc([N+](=O)[O-])c1)CC2 | 27µM | . | . | . | .
COc1ccc(-n2nnnc2C2CCN(S(=O)(=O)c3ccc(C)cc3)CC2)cc1 | / | . | / | / | /
Cc1c(C#N)c(O)[nH]c(=O)c1N=Nc1ccc(Br)cc1C(=O)O | . | ? | . | . | -58.6
Cc1ccc(C(=O)CSc2nc3cc(S(=O)(=O)N4CCOCC4)ccc3o2)cc1 | 23.8µM | . | . | . | .
Cc1ccc(-c2nn(CC(=O)Nc3cccc(C(F)(F)F)c3)c(=O)c3ccccc23)cc1 | / | . | / | / | /
O=S1(=O)CC(O)C(N=Nc2c(O)n(Cc3ccccc3)c3ccccc23)C1 (centres undefined) | 13µM | . | . | . | ?
COc1ccc(CN2CCCCC2C(=O)Nc2ccc(OC)c(OC)c2)cc1OC (centres undefined) | . | . | . | . | /
Cc1ccc(S(=O)(=O)N2[C@@H](c3ccc(C(C)(C)C)cc3)C(C(=O)O)=CC[C@H]2c2cccc(Cl)c2)cc1 | 21.2µM | ? | ? | 70.8µM | ?
CC(=O)OCC1OC(n2ccc3ccccc32)C(OC(C)=O)C(OC(C)=O)C1OC(C)=O (centres undefined) | 26.7µM | . | . | . | .
COc1ccc(S(=O)(=O)N(CC(N)=O)C2CCCCC2)cc1Cl | 12µM | . | . | . | .
COC(=O)c1n[nH]n(-c2ccccc2)c1=O | / | . | / | / | /
